D1 ag – human D1 receptor agonism | P21728 | AID 504660 | activation, % at 2 µM | HEK293 T-REx D1 cells, calcium flux, agonist mode | actives 1% (n = 360,000); in the data active = activation above about 30%
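Agonism was scored from calcium flux recorded over 180 s (1 read/s) after pintool compound addition, following a 10-cycle baseline. Cells were inducible force-coupled HEK293 TREx D1, plated overnight at 30 C and loaded with no-wash calcium dye.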
D1 antagonist – human D1 dopamine receptor antagonism; activity change, negative = inhibition, % at 10 µM; actives 3.2% (n = 360,000); HEK293 TREx D1 cells, calcium flux, dopamine EC80; active compounds read low; AID 504652; in the data active = activity change below about -30%
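Tetracycline-induced HEK293 T-REx cells with force-coupled D1 receptor were loaded with a no-wash calcium dye. Compound was added after a 10 s baseline and read kinetically for 180 s; EC80 dopamine was then added and calcium flux followed another 180 s.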
D3 antag – blocks the human D3 dopamine receptor. P35462. D3R cells, DiscoveRx beta-arrestin luminescence, antagonist mode; active compounds read low. max response, negative = inhibition, %. actives 2.5% (n = 360,000); in the data active = max response below about -50%; inconclusive = no clear call, values can overlap the other calls
Target sequence (P35462 whole entry, looked up): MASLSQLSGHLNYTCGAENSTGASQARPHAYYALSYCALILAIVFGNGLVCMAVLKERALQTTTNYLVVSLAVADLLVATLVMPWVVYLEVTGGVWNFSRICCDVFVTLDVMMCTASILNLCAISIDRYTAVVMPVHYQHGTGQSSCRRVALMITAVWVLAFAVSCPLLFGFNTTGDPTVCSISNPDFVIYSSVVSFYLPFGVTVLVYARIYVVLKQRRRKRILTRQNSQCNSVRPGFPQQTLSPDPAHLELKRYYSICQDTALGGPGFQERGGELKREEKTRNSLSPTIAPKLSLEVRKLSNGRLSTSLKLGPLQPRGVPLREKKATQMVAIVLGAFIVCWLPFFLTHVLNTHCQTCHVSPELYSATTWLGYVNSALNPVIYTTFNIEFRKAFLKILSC
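Cells plated overnight at 1500 cells/well, then exposed to library compounds with dopamine controls for 90 minutes at 37 degrees C. DiscoveRx reagent added for 30–60 minutes at room temperature; luminescence read, quantitative HTS format.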
D1 potentiator – enhances dopamine response at the human D1 receptor; P21728; HEK293 TREx D1 cells, calcium flux, dopamine EC20 potentiation; potentiation, % at 10 µM; actives 0.036% (n = 360,000); AID 504651; in the data active = potentiation above about 30%
D3 ag – D3 dopamine receptor (human) agonism; actives 0.58% (n = 410,000); D3R DiscoveRx beta-arrestin cells, luminescence, 90 min; max activation, %; in the data active = max activation above about 30%
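Cells at 1500/well, incubated overnight, then treated with pinned compounds (dopamine as control) for 90 min at 37 degrees C. DiscoveRx reagent added for 30 - 60 minutes at room temperature; luminescence read.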
Numbers stand for hits; – = inactive; ? = inconclusive; · = no result shown; ! = not active in a repeat. The list is not random: actives were taken first. Their share in the collection is about 6%.

SMILES	D1 ag	D1 antagonist	D3 antag	D1 potentiator	D3 ag
COc1ccccc1N1CCN(CCC(=O)Nc2ccc3c(c2)OCO3)CC1	–	–	-90	–	–
CC1CC(N(C(=O)c2ccc(Cl)cc2)c2ccccc2)c2ccccc2N1C(=O)c1ccco1 (configuration not stated)	–	-45.8	?	–	–
CC1CCN(C(=O)c2c(NC(=O)c3ccccc3F)sc3c2CCC(C(C)(C)C)C3)CC1 (configuration not stated)	–	–	·	–	–
COc1ccc(-c2[nH]nc3nc(-c4cc(Br)ccc4OC)cc(C(=O)O)c23)cc1	–	–	·	–	–
FC(F)(F)c1cc(CCN2CCNC[C@H]2Cc2cccc3ccccc23)cc(C(F)(F)F)c1	45	–	–	–	–
Cc1cc(N2CCOCC2)ccc1/C=C\[N+](=O)[O-]	47	–	–	–	–
OC(CNCc1ccco1)COc1ccccc1 (configuration not stated)	–	–	-55	–	–
COc1cccc(-c2nn(C)c3sc(C(=O)NCCCN(C)Cc4ccccc4)cc23)c1	–	–	-53	–	–
Cc1onc(-c2ccccc2)c1C(=O)NC(=S)NNC(=O)c1ccc(O)cc1O	–	–	–	–	–
COc1ccc2c(c1OC)C[N+]1([O-])CCc3cc4c(cc3C1C2)OCO4 (configuration not stated)	–	-38	?	–	–
O=C(COc1ccc(Br)cc1CNC1CCCC1)Nc1ccccc1	34	–	–	–	–
Cc1ccc(NC(=O)Cn2c(=O)n(Cc3nc(-c4ccccc4)no3)c(=O)c3ccccc32)c(C)c1	–	–	·	–	–
CC(C)N(C)C1CCN(S(=O)(=O)c2ccc3[nH]c(=O)ccc3c2)CC1	–	–	·	–	–
O=C(Nc1cc2ccc(O)cc2oc1=O)c1ccccc1	–	–	·	–	–
COc1cc(C)ccc1OCCOCCOc1ccccc1[N+](=O)[O-]	–	–	–	–	–
CCCn1nc(C(=O)NCc2ccccn2)c2ccccc2c1=O	–	-39	–	–	–
C=CCC1NCCc2c(Br)cccc21 (configuration not stated)	–	–	–	–	–
Fc1ccc(C(c2nnc(-c3ccccc3)o2)N2CCN(c3ccccc3)CC2)c(Cl)c1 (configuration not stated)	–	–	·	–	–
CCOC(=O)C(=O)c1csc(NC(=O)CCSc2ccc(C)cc2)n1	–	-79	–	–	–
CN1CCN(/N=C/c2ccc(OCc3ccccc3)cc2)CC1	32	-69	?	–	–
O=C(NCCN1CCN(c2ccccc2)CC1)C1(S(=O)(=O)c2ccc(Cl)cc2)CC1	–	–	-53	–	–
CCOc1ccc(C2C(=O)N(C3CCCCCC3)CC(=O)N2Cc2ccc(C)cc2)cc1OC (configuration not stated)	–	–	·	–	–
Cc1cc2c(s1)c1cnn(Cc3ccc(Cl)cc3)c(=O)c1n2C	–	–	·	–	·
COc1cc(CNc2ccc3[nH]c(=O)[nH]c3c2)cc(Br)c1OCc1ccc(F)cc1	–	–	–	–	32.9!
COc1ccc(N(C)S(=O)(=O)c2cccc(C(=O)NC3=NCCS3)c2)cc1	–	-39	–	–	–
SMILES	D1 ag	D1 antagonist	D3 antag	D1 potentiator	D3 ag
CCCCCC(=O)N/N=C/c1ccccc1[N+](=O)[O-]	–	–	–	–	–
CCCc1ccc(OCC(O)CN2CCc3ccccc3C2)cc1 (configuration not stated)	–	–	-94	–	–
O=C(Nc1cccc2ncccc12)c1ccc([N+](=O)[O-])o1	–	-39	–	–	–
COc1ncnc(OC)c1S(=O)(=O)Nc1ccc(C(F)(F)F)cc1	–	-31.2	–	–	–
CCC(=O)NC(c1cccs1)c1cc(Br)c2cccnc2c1O (configuration not stated)	–	–	·	–	·
O=C(O)CNC(=O)CC1S/C(=N/N=C2/NC(=O)CS2)NC1=O (configuration not stated)	–	-30	–	–	–
OC(CNCCc1ccc(C(F)(F)F)cc1)COc1cccc2ccccc12 (configuration not stated)	42	–	–	–	–
CCC(CC)C(=O)Nc1ccc(OCc2cc(=O)n3c4c(sc3n2)CCCC4)cc1	–	–	·	–	–
Cc1occc1C(=O)N/N=C/C=C\c1ccccc1[N+](=O)[O-]	–	–	–	–	–
COc1cc(-c2ccc(-[n+]3nc(-c4ccccc4)nn3-c3ccc([N+](=O)[O-])cc3)c(OC)c2)ccc1-[n+]1nc(-c2ccccc2)nn1-c1ccc([N+](=O)[O-])cc1	·	·	·	·	–
Cn1c(-c2ccccc2)cnc1NCc1cccc([N+](=O)[O-])c1	–	–	–	–	–
CCc1ccc2oc(C(=O)Nc3cc(Cl)ccc3OC)cc(=O)c2c1	–	-48	·	–	–
CCOC(=O)c1nn2c(C(F)(F)F)cc(-c3ccc(OC)cc3)nc2c1Br	35	–	–	–	–
Cc1cc2c(NCCc3ccccc3)ncnc2s1	–	–	–	–	–
COc1ccccc1N1CCN(C(=O)CN2C(=O)COc3ccc(S(=O)(=O)N4CCOCC4)cc32)CC1	–	–	·	–	–
COc1ccc(CCNC(=O)CCCn2c(=O)c3ccccc3n(Cc3ccccc3C)c2=O)cc1OC	–	-32.8	·	–	–
COc1ccccc1CNC(=O)C1CCN(S(=O)(=O)c2ccc3c(ccn3C)c2)CC1	–	–	·	–	–
COc1cccc(C(c2ccccc2)N2C3CCC2CN(S(=O)(=O)c2ccc(F)cc2)CC3)c1 (configuration not stated)	62	–	?	–	–
Cc1ncoc1C(=O)Nc1ccccc1C(N)=O	–	–	-100	–	–
COc1cc(/C=C2/SC(=S)N(CC3CCCO3)C2=O)ccc1O (configuration not stated)	87.2	–	–	–	–
COCC(=O)Nc1nnc(-c2cccs2)s1	–	–	-72	–	–
CCOC(=O)CN1C(=O)c2cccnc2Oc2ccccc21	–	–	·	–	–
Cc1c(Cl)cccc1Nc1nc(N)nc(CN2CCc3ccccc3C2)n1	–	–	-64	–	–
Nc1nc(Nc2ccccc2F)sc1C(=O)c1ccc(Cl)cc1	–	–	·	–	–
COc1ccc(CCNCc2c(C(=O)O)c(C)n(Cc3ccccc3C)c2C)c(OC)c1	–	–	·	–	–
COc1ccc(NCc2cc3cc4c(cc3n(CC(=O)Nc3cccc(F)c3)c2=O)OCO4)cc1	152.9	–	·	–	–
CC(CNC(=O)c1cccnc1)NC(=O)c1cccnc1 (configuration not stated)	·	·	·	·	–
CCN(CC)Cc1c(C(=O)N/N=C/c2ccncc2)nnn1-c1nonc1N	–	–	–	–	–
Cc1c(Cl)cccc1NC(=O)C(=O)NCC(c1cccnc1)N1CCN(c2ccccc2)CC1 (configuration not stated)	–	–	·	–	–
C[C@H](CO)N1C[C@H](C)[C@@H](CN(C)C(=O)Nc2ccc(C(F)(F)F)cc2)Oc2ccc(NS(=O)(=O)c3ccc(F)cc3)cc2C1=O	·	·	–	·	–

Screening data: PubChem, National Center for Advancing Translational Sciences (NCATS)
